# Tests used:
# Assay in all cases: DAPPL (digital affinity profiling via proximity ligation, sequencing); 10 mM Tris-HCl pH 7.5, 50 mM NaCl, 1 mM DTT, 4% glycerol, room temperature, 30 min; GST-TFs on glutathione beads, 16-mer random dsDNA library, 0.1% formaldehyde crosslink after washing; high values mean tight binding
# FEV = target: T1, FEV (Homo sapiens, UniProt Q99581 1-238); conditions: protein: recombinant; tags: N-terminal GST; dsDNA, one strand shown
# T1 sequence: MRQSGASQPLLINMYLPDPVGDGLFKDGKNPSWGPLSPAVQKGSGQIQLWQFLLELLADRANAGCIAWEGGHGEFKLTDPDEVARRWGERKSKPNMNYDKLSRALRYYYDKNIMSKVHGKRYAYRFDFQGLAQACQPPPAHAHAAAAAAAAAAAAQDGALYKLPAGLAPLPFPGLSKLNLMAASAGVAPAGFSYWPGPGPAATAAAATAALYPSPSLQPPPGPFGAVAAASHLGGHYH
# Procedure, shortened: (§1)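 Human transcription factors were made in yeast as GST fusions, captured on glutathione beads and barcoded with DNA. With a tag-only sample included, the pool was incubated with 200 nmole of a random double-stranded 16-mer DNA library in Tris/NaCl/DTT/glycerol buffer at room temperature for 30 min, then crosslinked with 0.1% formaldehyde after washing, ligated by proximity, amplified and sequenced. For binding signal, each hexamer's read frequency for a factor is divided by its frequency for the tag-only sample.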
# ETV5 = ETV5 (Homo sapiens, UniProt P41161 1-510); conditions: protein: recombinant; tags: N-terminal GST; dsDNA, one strand shown
# Sequence of ETV5 (P41161 whole entry): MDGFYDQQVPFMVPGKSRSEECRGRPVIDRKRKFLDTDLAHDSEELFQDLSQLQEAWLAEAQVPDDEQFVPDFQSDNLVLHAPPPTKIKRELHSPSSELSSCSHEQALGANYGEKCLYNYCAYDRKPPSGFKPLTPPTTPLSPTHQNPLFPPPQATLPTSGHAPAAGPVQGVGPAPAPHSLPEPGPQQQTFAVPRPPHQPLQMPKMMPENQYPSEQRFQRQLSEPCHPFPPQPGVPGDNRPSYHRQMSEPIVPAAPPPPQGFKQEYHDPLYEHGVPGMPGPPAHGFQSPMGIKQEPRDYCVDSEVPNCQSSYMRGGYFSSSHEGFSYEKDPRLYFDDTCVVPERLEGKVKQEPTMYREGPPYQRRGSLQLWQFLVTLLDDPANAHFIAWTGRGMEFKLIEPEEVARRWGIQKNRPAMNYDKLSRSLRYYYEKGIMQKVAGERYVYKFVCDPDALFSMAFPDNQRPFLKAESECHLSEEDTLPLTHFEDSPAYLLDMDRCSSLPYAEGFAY
# Procedure, shortened: as §1
# HSF1 = HSF1 (Homo sapiens, UniProt Q00613 1-529); conditions: protein: recombinant; tags: N-terminal GST; chain copies: 3; dsDNA, one strand shown
# Sequence of HSF1 (Q00613 whole entry): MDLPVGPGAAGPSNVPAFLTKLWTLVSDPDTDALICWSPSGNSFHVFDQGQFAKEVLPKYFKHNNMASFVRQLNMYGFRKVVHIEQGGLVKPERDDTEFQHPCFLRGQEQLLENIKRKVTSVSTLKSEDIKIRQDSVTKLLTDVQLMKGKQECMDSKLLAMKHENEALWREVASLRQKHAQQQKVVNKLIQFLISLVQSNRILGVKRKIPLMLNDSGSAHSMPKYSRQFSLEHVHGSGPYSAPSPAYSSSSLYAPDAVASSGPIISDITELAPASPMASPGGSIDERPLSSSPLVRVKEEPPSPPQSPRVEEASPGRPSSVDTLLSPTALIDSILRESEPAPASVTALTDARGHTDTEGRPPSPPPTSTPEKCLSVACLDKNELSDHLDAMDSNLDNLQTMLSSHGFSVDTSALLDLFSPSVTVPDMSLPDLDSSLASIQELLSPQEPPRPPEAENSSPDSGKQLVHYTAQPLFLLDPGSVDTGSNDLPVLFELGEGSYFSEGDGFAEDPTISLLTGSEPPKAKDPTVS
# Procedure, shortened: as §1
# SPIC = target: T2, SPIC (Homo sapiens, UniProt Q8N5J4 1-248); conditions: protein: recombinant; tags: N-terminal GST; dsDNA, one strand shown
# T2 sequence: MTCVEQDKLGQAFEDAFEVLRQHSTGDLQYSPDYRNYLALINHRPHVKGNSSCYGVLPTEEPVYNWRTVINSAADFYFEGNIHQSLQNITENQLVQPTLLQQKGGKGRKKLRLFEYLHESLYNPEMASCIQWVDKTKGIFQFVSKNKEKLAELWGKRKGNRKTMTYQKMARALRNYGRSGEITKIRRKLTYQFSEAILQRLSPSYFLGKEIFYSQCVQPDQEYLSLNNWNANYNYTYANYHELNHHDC
# Procedure, shortened: as §1
# ELF4 = ELF4 (Homo sapiens, UniProt Q99607 1-663); conditions: protein: recombinant; tags: N-terminal GST; dsDNA, one strand shown
# Sequence of ELF4 (Q99607 whole entry): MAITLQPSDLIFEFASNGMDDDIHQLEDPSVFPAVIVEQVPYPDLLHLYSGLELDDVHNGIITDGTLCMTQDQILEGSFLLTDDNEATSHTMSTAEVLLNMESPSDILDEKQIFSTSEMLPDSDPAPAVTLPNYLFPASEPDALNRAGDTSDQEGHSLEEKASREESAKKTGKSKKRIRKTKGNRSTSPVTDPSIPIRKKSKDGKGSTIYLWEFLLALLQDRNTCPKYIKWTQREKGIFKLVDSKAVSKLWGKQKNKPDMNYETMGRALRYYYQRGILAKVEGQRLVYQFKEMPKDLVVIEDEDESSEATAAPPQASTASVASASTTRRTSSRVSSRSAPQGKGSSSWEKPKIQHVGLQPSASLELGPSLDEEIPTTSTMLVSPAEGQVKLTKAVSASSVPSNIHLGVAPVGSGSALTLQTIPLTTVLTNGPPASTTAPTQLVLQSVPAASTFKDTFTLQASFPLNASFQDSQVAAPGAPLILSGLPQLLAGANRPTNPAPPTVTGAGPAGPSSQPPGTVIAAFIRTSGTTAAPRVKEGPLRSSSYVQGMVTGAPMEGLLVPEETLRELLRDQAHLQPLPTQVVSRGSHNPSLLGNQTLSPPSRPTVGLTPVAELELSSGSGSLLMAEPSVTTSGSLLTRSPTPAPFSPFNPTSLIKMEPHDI
# Procedure, shortened: as §1
# ELK4 = target: T3, ELK4 (Homo sapiens, UniProt P28324-2 1-405); conditions: protein: recombinant; tags: N-terminal GST; dsDNA, one strand shown
# T3 sequence: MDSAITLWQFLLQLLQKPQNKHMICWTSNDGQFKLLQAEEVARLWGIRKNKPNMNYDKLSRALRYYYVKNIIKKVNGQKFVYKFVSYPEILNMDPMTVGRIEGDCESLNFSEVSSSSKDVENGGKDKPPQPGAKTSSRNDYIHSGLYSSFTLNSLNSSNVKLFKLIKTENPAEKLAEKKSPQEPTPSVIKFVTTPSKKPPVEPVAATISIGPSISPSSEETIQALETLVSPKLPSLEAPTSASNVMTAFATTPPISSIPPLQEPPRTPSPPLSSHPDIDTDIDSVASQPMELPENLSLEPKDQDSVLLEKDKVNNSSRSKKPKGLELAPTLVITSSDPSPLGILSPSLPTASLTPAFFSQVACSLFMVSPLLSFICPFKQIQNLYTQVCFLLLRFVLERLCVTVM
# Procedure, shortened: as §1
# ETV2 = target: T4, ETV2 (Homo sapiens, UniProt O00321 1-342); conditions: protein: recombinant; tags: N-terminal GST; dsDNA, one strand shown
# T4 sequence: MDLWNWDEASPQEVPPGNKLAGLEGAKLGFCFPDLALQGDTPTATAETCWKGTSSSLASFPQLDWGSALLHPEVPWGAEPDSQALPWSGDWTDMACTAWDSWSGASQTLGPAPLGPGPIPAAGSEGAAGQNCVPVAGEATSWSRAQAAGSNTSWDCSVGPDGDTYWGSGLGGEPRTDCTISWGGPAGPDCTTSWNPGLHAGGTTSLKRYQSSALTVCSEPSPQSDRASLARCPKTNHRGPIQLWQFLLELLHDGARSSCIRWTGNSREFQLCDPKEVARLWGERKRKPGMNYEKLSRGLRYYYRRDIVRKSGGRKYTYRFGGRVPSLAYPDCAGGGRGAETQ
# Procedure, shortened: as §1
# ELF3 = target: T5, ELF3 (Homo sapiens, UniProt P78545 1-371); conditions: protein: recombinant; tags: N-terminal GST; dsDNA, one strand shown
# T5 sequence: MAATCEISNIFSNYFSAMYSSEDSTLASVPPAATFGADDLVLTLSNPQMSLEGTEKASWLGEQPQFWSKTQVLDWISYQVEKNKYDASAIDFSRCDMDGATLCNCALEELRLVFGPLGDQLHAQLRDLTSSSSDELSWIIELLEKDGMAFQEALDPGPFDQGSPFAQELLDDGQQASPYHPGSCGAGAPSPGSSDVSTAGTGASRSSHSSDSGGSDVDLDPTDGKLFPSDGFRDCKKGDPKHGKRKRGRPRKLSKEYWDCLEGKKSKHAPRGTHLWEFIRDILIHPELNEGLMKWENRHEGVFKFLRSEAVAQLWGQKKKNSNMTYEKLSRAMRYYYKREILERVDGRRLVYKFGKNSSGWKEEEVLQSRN
# Procedure, shortened: as §1
# CRX = CRX (Homo sapiens, UniProt O43186 1-299); conditions: protein: recombinant; tags: N-terminal GST; dsDNA, one strand shown
# Sequence of CRX (O43186 whole entry): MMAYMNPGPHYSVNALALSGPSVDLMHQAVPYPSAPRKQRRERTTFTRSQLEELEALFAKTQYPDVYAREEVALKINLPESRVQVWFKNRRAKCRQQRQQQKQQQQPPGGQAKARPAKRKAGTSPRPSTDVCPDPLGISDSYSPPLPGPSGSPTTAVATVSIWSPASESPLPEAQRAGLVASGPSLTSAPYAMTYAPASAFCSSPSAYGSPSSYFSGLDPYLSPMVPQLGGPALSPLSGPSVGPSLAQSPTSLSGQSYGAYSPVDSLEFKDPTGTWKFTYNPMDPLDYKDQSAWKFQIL
# Procedure, shortened: as §1
# ETV1 = ETV1 (Homo sapiens, UniProt P50549 1-477); conditions: protein: recombinant; tags: N-terminal GST; dsDNA, one strand shown
# Sequence of ETV1 (P50549 whole entry): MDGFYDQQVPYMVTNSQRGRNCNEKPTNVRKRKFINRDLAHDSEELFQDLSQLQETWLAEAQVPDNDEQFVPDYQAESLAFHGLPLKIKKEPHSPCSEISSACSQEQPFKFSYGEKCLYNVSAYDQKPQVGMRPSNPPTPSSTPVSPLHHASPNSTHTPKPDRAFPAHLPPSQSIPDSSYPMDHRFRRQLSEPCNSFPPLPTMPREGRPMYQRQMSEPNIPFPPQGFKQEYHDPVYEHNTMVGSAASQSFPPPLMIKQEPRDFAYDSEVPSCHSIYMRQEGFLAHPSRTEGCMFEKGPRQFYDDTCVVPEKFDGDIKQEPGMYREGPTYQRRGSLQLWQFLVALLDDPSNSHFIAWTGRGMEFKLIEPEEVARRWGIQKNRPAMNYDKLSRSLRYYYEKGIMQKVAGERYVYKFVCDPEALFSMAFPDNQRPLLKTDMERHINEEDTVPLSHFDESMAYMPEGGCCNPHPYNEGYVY
# Procedure, shortened: as §1
sequence,measurement,setting,value
AACTAT,binding signal,FEV,"1.31 fold enrichment (6-mer frequency, TF over GST control)"
same,binding signal,ETV5,"1.37 fold enrichment (6-mer frequency, TF over GST control)"
same,binding signal,HSF1,"1.33 fold enrichment (6-mer frequency, TF over GST control)"
same,binding signal,SPIC,"1.43 fold enrichment (6-mer frequency, TF over GST control)"
same,binding signal,ELF4,"1.36 fold enrichment (6-mer frequency, TF over GST control)"
same,binding signal,ELK4,"1.45 fold enrichment (6-mer frequency, TF over GST control)"
same,binding signal,ETV2,"1.49 fold enrichment (6-mer frequency, TF over GST control)"
same,binding signal,ELF3,"1.26 fold enrichment (6-mer frequency, TF over GST control)"
same,binding signal,CRX,"1.26 fold enrichment (6-mer frequency, TF over GST control)"
same,binding signal,ETV1,"1.43 fold enrichment (6-mer frequency, TF over GST control)"
